The supplement of paper PMC5641865, “A screen for kinase inhibitors identifies antimicrobial imidazopyridine aminofurazans as specific inhibitors of the Listeria monocytogenes PASTA kinase PrkA” (The Journal of Biological Chemistry, 2017)
± gives the standard deviation of the averaged measurements.

What follows are molecules tested on Listeria monocytogenes 10403S (assay: growth inhibition relative to ceftriaxone-alone control; higher = stronger potentiation of ceftriaxone growth inhibition). Conditions: 10 µM; ceftriaxone 1 ug/ml; 12 h.
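Note: End-point A600 read in BHI broth at 37 °C with 2% DMSO, inhibition computed as (1 − OD with compound plus ceftriaxone ÷ OD with ceftriaxone only) × 100.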

SMILES	growth inhibition [%]
COc1cc2ncnc(Nc3ccc(O)c(Br)c3)c2cc1OC	13.4 ± 5.2
C=CC(=O)Nc1cccc(Oc2nc(Nc3ccc(N4CCN(C)CC4)cc3)ncc2Cl)c1	13.3 ± 3.3
CN(C)CCOc1ccc(-c2cc(-c3ccc4c(c3)CCC4=NO)c(-c3ccncc3)o2)cc1	36.5 ± 39
CCCN(CCS(C)(=O)=O)Cc1ccc(-c2ccc3ncnc(Nc4ccc(OCc5cccc(F)c5)c(Cl)c4)c3c2)o1	-7.09 ± 4.2
Cc1cccc(-c2[nH]c(C(C)(C)C)nc2-c2ccc3nccnc3c2)n1	9.73 ± 13
COc1cccc(-n2ncc3c(N/N=C/c4ccc(C(=O)NCCN(C)C)cc4)ncnc32)c1	0.231 ± 2.8
COc1cc(OC)c(/C=C/S(=O)(=O)Cc2ccc(OC)c(NCC(=O)O)c2)c(OC)c1	4.69 ± 0.45
FC(F)(F)c1cccc(-c2nn3ncccc3c2-c2ccnc(Nc3ccc4c(c3)OCCO4)n2)c1	-5.79 ± 1.8
COc1cc2ncn(-c3cc(O[C@@H](C)c4ccccc4Cl)c(C(N)=O)s3)c2cc1OC	-12.3 ± 4.7
CS(=O)(=O)Nc1ccc(-c2ccc3c(NC(=O)C4CC4)n[nH]c3c2)cc1	38.6 ± 43
NS(=O)(=O)c1cccc(Nc2cc(-c3ccc(F)cc3)n[nH]2)c1	-5.13 ± 10
O=C1NC(=O)C(c2ccccc2[N+](=O)[O-])=C1Nc1ccc(O)c(Cl)c1	52.5 ± 49
NS(=O)(=O)c1ccc(NC=C2C(=O)Nc3ccc4ncsc4c32)cc1	-8.58 ± 4.7
Cc1ccc(NC(=O)c2cccc(N(C)C)c2)cc1NC(=O)c1ccc(O)cc1	29.5 ± 12
CC(=O)Nc1cccc(C#Cc2cncnc2Nc2ccc(OCc3cccc(F)c3)c(Cl)c2)c1	-15 ± 2.5
